# Source: PubChem BioAssay (NCATS)
# A number with no mark means an inactive call. Inconclusive results are not listed. A call without a number means that no potency is given here. Calls of active or inactive are those of the source. Calls follow the shape of the dose curve; as a rule, active = well fitted curve in the direction sought with a large enough effect; inconclusive = small, poorly fitted or top-dose-only effect, or another doubt; inactive = no such curve, though single readings can be large; an effect the other way counts as inactive or inconclusive.
# Experiments:
# [1] = test system: Zika virus NS2B-NS3 protease (linked construct); experiment: Primary screen NINDS Rhodamine qHTS for Zika virus inhibitors (AID 1347160); also: nearly all actives have a fitted effect of over 55% in size
# In short: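 Percent inhibition, normalized to uninhibited and enzyme-free controls, is fitted to a 4-parameter Hill equation. Fluorescence change comes from a 15-min cleavage of 1.5 microM bis-peptide Rhodamine110 substrate by 25 nM linked NS2B-NS3 at room temperature.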
# [2] = target: Glutathione peroxidase 1 (Homo sapiens) (UniProt P07203); experiment: Primary qHTS Assay for Inhibitors of Recombinant Selenoprotein Glutathione Peroxidase 1 (GPX1) (AID 1845191); also: nearly all actives have a fitted effect of over 65% in size
# In short: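 Recombinant GPX1 (10 nM final) was preincubated with compound for 30 min at room temperature, then reacted with 1 mM GSH, 0.5 mM CHP, 0.5 mM NADPH and 100 nM glutathione reductase; NADPH fluorescence (340/450 nm) was read at 0 and 15 min.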
# [3] = target: Phospholipid hydroperoxide glutathione peroxidase GPX4 (Homo sapiens) (UniProt P36969); experiment: Primary qHTS Assay for Inhibitors of Recombinant Selenoprotein Glutathione Peroxidase 4 (GPX4) (AID 1845192); also: nearly all actives have a fitted effect of over 65% in size
# In short: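 GR-coupled readout: 100 nM GR, 1 mM GSH, 0.5 mM NADPH; NADPH fluorescence (ex 340/em 450 nm) read at t=0 and after 15 min RT. GPX4 200 nM, preincubated 30 min with compound; substrate 0.5 mM CHP.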
# [4] = target: Luciferin 4-monooxygenase (Photinus pyralis) (UniProt P08659); experiment: Primary firefly luciferase (FLuc) qHTS assay for identification of artifact compounds. (AID 1845220); conditions: outcome: dose series up to 54.1 µM unless noted; also: nearly all actives have a fitted effect of over 60% in size
# In short: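 In this counter-screen for luciferase artifacts, test compounds met substrate (10 uM each luciferin and ATP) before 10 nM enzyme started the reaction. Light output was measured 5 min later.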
# [5] = Primary fluorescence-based thiol-reactive (MSTI) qHTS assay for identification of artifact compounds. (AID 1845221); also: nearly all actives have a fitted effect of over 65% in size; also: potency is read from the fitted curve at half-maximal effect;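 as to activity change, negative = thiol reactive: thiol-reactive compounds lower the probe fluorescence signal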
# In short: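 Probe: MSTI 4 uM, PBS pH 7.4, 2% DMSO. Incubation 1 h, RT, light-protected. Readout fluorescence 525/598 nm.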
# [6] = test system: Nanoluciferase (engineered Oplophorus gracilirostris luciferase); experiment: Primary Nanoluciferase (NLuc) qHTS assay for identification of artifact compounds. (AID 1845222);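 also: NLuc secreted into diluted conditioned medium of S16 cells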
# In short: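 Using secreted nanoluciferase in S16 culture medium (0.22 um filtered, 1:55 dilution), compounds were preincubated 15 min at RT. Signal was generated with Nano-Glo reagent (1:100) over 5 min.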
# [7] = test system: CRL-7250; experiment: Cytotoxic Profiling of Annotated Libraries Using Quantitative High-Throughput Screening (AID 1296008); conditions: Five cell lines viability, CellTiter-Glo ATP luminescence, 48-72 h; max response: active compounds read low; also: nearly all actives have a fitted effect of over 60% in size; also: potency is read from the fitted curve at half-maximal effect
# In short: (§1)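 Compounds were pin-transferred onto cells and incubated 48 or 72 hr at 37 degree Celsius, 95% humidity. CellTiter-Glo was added, plates sat 10 min at room temperature, then ATP-coupled luminescence was imaged as the viability read-out.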
# [8] = test system: KB-3-1; experiment: as above; conditions: Five cell lines viability, CellTiter-Glo ATP luminescence, 48-72 h; max response: active compounds read low
# In short: as §1
# [9] = test system: C33A; experiment: Primary qHTS to identify gynecologic anti-cancer compounds using libraries of approved drugs and bioactive compounds (AID 1345084); conditions: Gynecologic cancer cell panel viability, ATPlite luminescence, 48 h; series mostly up to 57.5 µM; also: nearly all actives have a fitted effect of over 55% in size; also: potency is read from the fitted curve at half-maximal effect
# In short: (§2)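 Cell viability after 48 h drug treatment, ATPlite luminescence readout; five doses.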
# [10] = test system: CAOV3; experiment: as above; conditions: Gynecologic cancer cell panel viability, ATPlite luminescence, 48 h; series mostly up to 57.5 µM
# In short: as §2
# [11] = test system: CASKI; experiment: as above; conditions: Gynecologic cancer cell panel viability, ATPlite luminescence, 48 h; series mostly up to 57.5 µM
# In short: as §2
# [12] = test system: Es-2; experiment: as above; conditions: Gynecologic cancer cell panel viability, ATPlite luminescence, 48 h; series mostly up to 57.5 µM
# In short: as §2
# [13] = test system: Hek293T; experiment: as above; conditions: Gynecologic cancer cell panel viability, ATPlite luminescence, 48 h, control line for the selectivity index; series mostly up to 57.5 µM
# In short: as §2
# [14] = test system: JEG-3; experiment: as above; conditions: Gynecologic cancer cell panel viability, ATPlite luminescence, 48 h; series mostly up to 57.5 µM
# In short: as §2
# [15] = test system: OV90; experiment: as above; conditions: Gynecologic cancer cell panel viability, ATPlite luminescence, 48 h; series mostly up to 57.5 µM
# In short: as §2
# [16] = test system: PA-1; experiment: as above; conditions: Gynecologic cancer cell panel viability, ATPlite luminescence, 48 h; series mostly up to 57.5 µM
# In short: as §2
# [17] = test system: Tov-21-G; experiment: as above; conditions: Gynecologic cancer cell panel viability, ATPlite luminescence, 48 h; series mostly up to 57.5 µM
# In short: as §2
# [18] = test system: Tov112D; experiment: as above; conditions: Gynecologic cancer cell panel viability, ATPlite luminescence, 48 h; series mostly up to 57.5 µM
# In short: as §2
# [19] = target: Calcium and integrin-binding protein 1 (Homo sapiens) (UniProt Q99828); experiment: Primary qHTS for Identification of Calcium Integrin Binding Protein 1 (CIB1) Competitor (AID 1508620);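 also: GST tagged CIB1 binding a fluorescein labelled alphaIIb integrin peptide tracer; top concentration of the series differs between compounds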
# In short: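 Fluorescence polarization competition: CIB1-GST (1 uM final) preincubated with compound 15 min at room temperature, then FITC-labeled alphaIIb peptide (100 nM final) added for another 15 min. Polarization read at Ex 480/Em 540.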
# [20] = Primary redox qHTS assay for identification of artifact compounds. (AID 1845223)
# In short: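 Amplex Red (25 uM) and HRP (250 mU/mL) in HBSS, with compounds for 15 min, then 250 uM DTT for 30 min, room temperature, dark. Fluorescence 525/598 nm read; normalized to DMSO and 10 uM DA3003; Hill fit.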
# Sequence of Glutathione peroxidase 1 (Homo sapiens) (P07203 whole entry, looked up): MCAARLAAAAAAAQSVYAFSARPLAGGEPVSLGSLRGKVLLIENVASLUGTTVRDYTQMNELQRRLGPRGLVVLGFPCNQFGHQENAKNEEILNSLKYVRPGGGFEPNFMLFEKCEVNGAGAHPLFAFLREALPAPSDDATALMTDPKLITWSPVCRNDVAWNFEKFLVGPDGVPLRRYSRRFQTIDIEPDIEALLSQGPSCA
# Sequence of Phospholipid hydroperoxide glutathione peroxidase GPX4 (Homo sapiens) (P36969 whole entry, looked up): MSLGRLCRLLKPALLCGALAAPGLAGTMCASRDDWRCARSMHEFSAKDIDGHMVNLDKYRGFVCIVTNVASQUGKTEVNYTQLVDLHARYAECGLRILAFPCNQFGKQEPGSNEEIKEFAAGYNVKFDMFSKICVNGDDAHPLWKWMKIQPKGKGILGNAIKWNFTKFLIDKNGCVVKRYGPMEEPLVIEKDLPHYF
# Sequence of Calcium and integrin-binding protein 1 (Homo sapiens) (Q99828 whole entry, looked up): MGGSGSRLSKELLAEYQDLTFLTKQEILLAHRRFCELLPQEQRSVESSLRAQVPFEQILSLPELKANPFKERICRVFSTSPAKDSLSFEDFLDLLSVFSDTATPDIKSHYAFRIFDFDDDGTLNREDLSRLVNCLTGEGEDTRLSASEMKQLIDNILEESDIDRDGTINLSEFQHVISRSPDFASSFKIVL
structure (smiles),measurement,setting,value
CN(C)[C@@H]1C(=O)C(C(N)=O)=C(O)[C@@]2(O)C(=O)C3=C(O)c4c(O)ccc(Cl)c4[C@@](C)(O)C3C[C@@H]12 (some centres undefined),Potency,[1],inactive
same,Potency,[2],inactive
same,Potency,[3],inactive
same,outcome,[4],inactive
same,Potency,[5],1.68 µM (active)
same,Potency,[6],inactive
same,max response,[7],-6.15%
same,max response,[8],-13.4%
same,Potency,[9],inactive
same,Potency,[10],inactive
same,Potency,[11],inactive
same,Potency,[12],inactive
same,Potency,[13],inactive
same,Potency,[14],inactive
same,Potency,[15],inactive
same,Potency,[16],inactive
same,Potency,[17],inactive
same,Potency,[18],inactive
COC1CC(O[C@H]2CC[C@@]3(C)C(CCC4C3CC[C@]3(C)C(C5=CC(=O)OC5)CCC43O)C2)OC(C)C1OC1OC(COC2OC(CO)C(O)C(O)C2O)C(O)C(O)C1O (some centres undefined),Potency,[1],inactive
same,Potency,[19],inactive
same,Potency,[2],inactive
same,Potency,[3],inactive
same,"activity change, negative = inhibition",[4],-3.95% [at 11.6 µM]
same,"activity change, negative = thiol reactive",[5],0.284% [at 11.5 µM]
same,"activity, negative = inhibition",[6],0.592% [at 11.6 µM]
same,redox activity (% of DA3003),[20],16.1% [at 11.5 µM]
same,Potency,[7],0.693 µM (active)
same,Potency,[8],2.76 µM (active)
same,Potency,[9],2.24 µM (active)
same,Potency,[12],3.16 µM (active)
same,Potency,[13],3.55 µM (active)
same,Potency,[16],2.24 µM (active)
same,Potency,[17],2.24 µM (active)
same,Potency,[18],0.794 µM (active)
C=C(C)[C@@]12O[C@@H]1[C@@]1(C)C(=CC2=O)CC[C@@H](OC(C)=O)[C@@H]1C,Potency,[19],inactive
same,Potency,[2],inactive
same,Potency,[3],inactive
same,outcome,[4],inactive
same,Potency,[5],inactive
same,Potency,[6],inactive
same,Potency,[20],inactive
same,Potency,[7],6.51 µM (active)
same,Potency,[8],13 µM (active)
same,Potency,[10],inactive
same,Potency,[11],inactive
same,Potency,[14],inactive
same,Potency,[17],10 µM (active)
CC(C)[C@H](NC(=O)c1nn(Cc2ccc(F)cc2)c2ccccc12)C(N)=O,Potency,[1],inactive
same,Potency,[19],inactive
same,Potency,[2],inactive
same,Potency,[3],inactive
same,outcome,[4],inactive
same,Potency,[5],inactive
same,Potency,[6],inactive
same,max response,[7],-7.52%
same,max response,[8],0.24%
same,Potency,[9],inactive
same,Potency,[10],inactive
same,Potency,[11],inactive
same,Potency,[12],inactive
same,Potency,[13],inactive
same,Potency,[14],inactive
same,Potency,[15],inactive
same,Potency,[16],inactive
same,Potency,[17],inactive
same,Potency,[18],inactive
C[C@@H]1O[C@@H](OC2CCC3(C=O)C(CCC4C3CCC3(C)C(C5=CC(=O)OC5)C(O)CC43O)C2)[C@H](O)[C@H](O)[C@H]1O[C@@H]1O[C@H](CO)[C@@H](O)[C@H](O)[C@H]1O (some centres undefined),Potency,[1],inactive
same,Potency,[2],inactive
same,Potency,[3],inactive
same,outcome,[4],inactive [at 25.7 µM]
same,Potency,[6],inactive
same,Potency,[20],inactive
same,Potency,[7],3.06 µM (active)
same,Potency,[9],5.62 µM (active)
same,Potency,[11],inactive
same,Potency,[12],6.31 µM (active)
same,Potency,[13],10 µM (active)
same,Potency,[17],3.98 µM (active)
same,Potency,[18],3.16 µM (active)
CN(Cc1cccc(-c2ccncc2)c1)C(=O)Oc1ccc(-c2ccc(C(N)=O)cc2)cc1,Potency,[1],inactive
same,Potency,[19],inactive
same,Potency,[2],inactive
same,Potency,[3],inactive
same,outcome,[4],inactive
same,Potency,[5],inactive
same,Potency,[6],inactive
same,Potency,[20],inactive
same,outcome,[7],inactive
same,max response,[8],1.21%
same,Potency,[9],inactive
same,Potency,[10],inactive
same,Potency,[11],inactive
same,Potency,[12],inactive
same,Potency,[13],inactive
same,Potency,[14],inactive
same,Potency,[15],inactive
same,Potency,[16],inactive
same,Potency,[17],inactive
same,Potency,[18],inactive
